In the library only some 4% were active in any assay of this set; here they are far more common.
CCHFV vOTU inh = CCHFV vOTU protease inhibition. Pep-AMC fluorescence. inhibition, % at 11.5 µM. actives 0.55% (n = 370,000); in the data active = inhibition above about 30%
GDH-TPI counter-1 = counter-screen for M. tuberculosis FBA inhibitors: GDH-TPI coupled enzymes; GDH-TPI coupled enzyme counterscreen, NADH absorbance; inhibition, % at 4.8 µM; actives 1.2% (n = 360,000); AID 588335; in the data active = inhibition above about 30%
Mtb FBA inh = inhibitors of M. tuberculosis fructose-bisphosphate aldolase; purified M. tuberculosis FBA, fluorescence read-out; inhibition, % at 1 µM; actives 2.3% (n = 360,000); AID 588726
Target sequence (P9WQA3 whole entry, looked up): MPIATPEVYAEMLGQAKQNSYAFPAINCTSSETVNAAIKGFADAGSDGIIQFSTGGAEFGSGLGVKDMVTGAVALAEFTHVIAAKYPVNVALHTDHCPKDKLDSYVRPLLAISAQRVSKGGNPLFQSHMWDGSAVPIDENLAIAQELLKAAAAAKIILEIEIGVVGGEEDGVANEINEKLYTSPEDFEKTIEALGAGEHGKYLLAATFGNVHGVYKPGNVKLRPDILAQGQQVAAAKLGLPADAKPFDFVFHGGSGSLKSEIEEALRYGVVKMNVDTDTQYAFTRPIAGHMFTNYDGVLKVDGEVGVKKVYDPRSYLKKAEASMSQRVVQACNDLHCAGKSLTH
Mtb betalactam = beta-lactam sensitization of Mtb H37Rv; M. tuberculosis H37Rv growth with meropenem, percent inhibition; actives 0.27% (n = 330,000); inhibition, % at 25 µM; call rule not given here;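 also: growth measured after seven days incubation then overnight dye step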
MazF activator = MazEF (E. coli) toxin RNase activation | activation, % at 20 µM | actives 0.32% (n = 350,000) | FAM/BHQ RNA-DNA oligo cleavage fluorescence, 5 h | P0AE70; in the data active = activation above about 50%
Target sequence (P0AE70 whole entry, looked up): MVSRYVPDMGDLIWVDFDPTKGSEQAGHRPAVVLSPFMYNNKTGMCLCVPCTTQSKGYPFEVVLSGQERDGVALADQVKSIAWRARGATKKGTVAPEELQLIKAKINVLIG
Mtb FBA confirm = confirmation of M. tuberculosis fructose-bisphosphate aldolase inhibitors; shares compounds with Mtb FBA inh; purified M. tuberculosis FBA, fluorescence read-out; inhibition, % at 1 µM; actives 78% (n = 5,600); AID 651616
GDH-TPI counter-2 = inhibits GDH-TPI coupling enzymes, flagging Mtb FBA hits; AID 652141; GDH-TPI coupled enzyme counterscreen, fluorescence; actives 81% (n = 5,600); inhibition, % at 1 µM; shares compounds with Mtb FBA inh; in the data active = inhibition above about 10%
Each line names hits and unclear results; the compound was inactive in the other large screens (follow-up assays come after a bar, where shown). Rule as the data show it, unless noted: active = inhibition above about 27%; inactive = the rest.

N#C/C(=C(/O)CCl)c1nnc2n1CCCCC2	none
O=C(CNS(=O)(=O)c1ccc(Br)s1)N1CCN(c2ccccn2)CC1	none (no result: GDH-TPI counter-1, Mtb FBA inh, Mtb betalactam, MazF activator)
COC(=O)C1=C(C)NC(=O)NC1c1ccc(N2CCC(c3ccccc3)=N2)cc1 (stereo not given)	Mtb FBA inh 78 | Mtb FBA confirm 109 | GDH-TPI counter-2 78
CCOC(=O)c1ccc(NC(=O)C(=O)NCCc2ccc(OC)cc2)cc1	Mtb FBA inh 50 | Mtb FBA confirm 116 | GDH-TPI counter-2 106
Cc1cc(=O)oc2cc(NC(=O)Cc3ccccc3)ccc12	Mtb FBA inh 80 | Mtb FBA confirm active | GDH-TPI counter-2 185
COCCNC(=O)c1cc(-c2ccc(-c3ccccc3)cc2)nc2ccccc12	Mtb FBA inh 108 | Mtb FBA confirm active | GDH-TPI counter-2 active
N=c1c(S(=O)(=O)c2ccc(Cl)cc2)cc2c(=O)n3ccccc3nc2n1Cc1ccco1	Mtb FBA inh 56 | Mtb FBA confirm 142 | GDH-TPI counter-2 107
CCC(=O)OCCCN1C(=O)CCC12CCC(C)CC2 (stereo not given)	none (no result: GDH-TPI counter-1, Mtb FBA inh, Mtb betalactam, MazF activator)
O=C(Nc1nc2ncccn2c1-c1ccc(C(F)(F)F)cc1)c1ccc(F)cc1	none (no result: GDH-TPI counter-1, Mtb FBA inh, Mtb betalactam, MazF activator)
COC(=O)[C@]12C[C@H](CC(=O)NCc3cccc4ccccc34)C(=O)N(Cc3ccc(Cl)cc3Cl)C1=C[C@H](C1CCCC1)O[C@@H]2C	none (no result: GDH-TPI counter-1, Mtb FBA inh, Mtb betalactam, MazF activator)
Cc1csc2ncc(C(=O)NCc3ccco3)c(=O)n12	Mtb FBA inh 35 | Mtb FBA confirm 124 | GDH-TPI counter-2 115
COc1ccc(Nc2nc(-c3cc4cccc(OC)c4oc3=O)cs2)cc1	none
COc1cccc2sc3cc(NCc4ccc5c(c4)OCO5)ccc3c(=O)c12	GDH-TPI counter-1 39, Mtb FBA inh 53 | Mtb FBA confirm inactive | GDH-TPI counter-2 19
COc1cccc(Nc2cc(N3CCOCC3)c3nonc3c2[N+](=O)[O-])c1	none
Cc1csc(=O)n1CC(=O)OCC(=O)c1ccc(Br)cc1	none
COC(=O)C(C)Oc1ccc(-c2nccc(-c3ccccn3)n2)cc1 (stereo not given)	Mtb FBA inh 110 | Mtb FBA confirm 68 | GDH-TPI counter-2 60
COc1cccc(OC)c1-c1nnc(-c2cn(C)c3ccccc23)o1	Mtb FBA inh 80 | Mtb FBA confirm active | GDH-TPI counter-2 178
COCCCn1c(C(=O)NCCC2=CCCCC2)cc2c(=O)n3ccccc3nc21	Mtb FBA inh 47 | Mtb FBA confirm 48 | GDH-TPI counter-2 36
CCOC(=O)c1cc(C)[nH]c1C	none
CCc1cc(=O)oc2cc(C)cc(OC(C)C(=O)NCc3cccnc3)c12 (stereo not given)	Mtb FBA inh 105 | Mtb FBA confirm active | GDH-TPI counter-2 154
C/C(=N\NC(=O)c1cc(-c2cccs2)nc2ccccc12)c1ccccn1	Mtb FBA inh 34 | Mtb FBA confirm 99 | GDH-TPI counter-2 92
Cc1oc2c(c(C)cc3oc(=O)c(CC(=O)NCCC(=O)O)c(C)c32)c1C	Mtb FBA inh 31 | Mtb FBA confirm 159 | GDH-TPI counter-2 99
COC(=O)[C@]12C[C@H](CC(=O)N3CCSCC3)C(=O)N(Cc3ccc(Cl)cc3Cl)C1=C[C@H](C(C)(C)C)O[C@@H]2C	none (no result: GDH-TPI counter-1, Mtb FBA inh, Mtb betalactam, MazF activator)
CC1(Cc2cc(Cl)ccc2C(F)(F)F)C(=O)Nc2ccc(OC(F)(F)F)cc21 (stereo not given)	none (no result: CCHFV vOTU inh, Mtb betalactam, MazF activator)
O=C(NCCC1=CCCCC1)c1ccc(Cl)cc1	none (no result: CCHFV vOTU inh, GDH-TPI counter-1, Mtb FBA inh, MazF activator)
Cc1oc2c(CN3CCOCC3)c(O)ccc2c(=O)c1-c1ccc(Cl)cc1	Mtb FBA inh 65 | Mtb FBA confirm 37 | GDH-TPI counter-2 22
Cc1cscc1-c1nc(NCC2CC2)nc2ccsc12	Mtb FBA inh 37 (no result: Mtb betalactam, MazF activator) | Mtb FBA confirm 127 | GDH-TPI counter-2 100
CCOC(=O)[C@]12CCCCC/C=C\1N(Cc1ccc(OC)cc1)C(=O)[C@H]2CC(=O)N1CCCC1	none (no result: GDH-TPI counter-1, Mtb FBA inh, Mtb betalactam, MazF activator)
COc1ccc(-c2cc(C(=O)OCc3ccccn3)c3ccccc3n2)cc1	Mtb FBA inh 44 | Mtb FBA confirm 107 | GDH-TPI counter-2 86
CCOC(=O)CC[C@H]1CC[C@]2(CCCN(C(=O)c3ccco3)C2)O1	none (no result: GDH-TPI counter-1, Mtb FBA inh, Mtb betalactam, MazF activator)
CCc1ccc2nc(N=C(N)N)nc(C)c2c1	Mtb FBA inh 40 | Mtb FBA confirm 177 | GDH-TPI counter-2 133
C[C@@H]1CCCCO[C@H](CN(C)C(=O)CCC(F)(F)F)[C@@H](C)CN([C@H](C)CO)C(=O)c2cc(NC(=O)c3ccncc3)ccc2O1	none (no result: Mtb betalactam)
COc1ccc(-n2c(=S)[nH]c3sc(-c4ccccc4)cc3c2=O)c(OC)c1	none
CC(=O)Nc1ccc2[nH]c(C)cc(=O)c2c1	none
Cc1ccc2nc(NCc3ccco3)c(C=NCc3ccco3)c(=O)n2c1	none
COC(=O)[C@@]12CCCCC3=C1N(CCC3)C(=O)[C@H]2CC(=O)NCc1ccc(C)o1	none (no result: GDH-TPI counter-1, Mtb FBA inh, Mtb betalactam, MazF activator)
O=C(O)c1ccc(C2Nc3ccccc3C(=O)N2Cc2ccccc2)cc1 (stereo not given)	Mtb FBA inh 76 | Mtb FBA confirm inactive | GDH-TPI counter-2 inactive
Cc1ccc(-c2cc(C(=O)NCCCN3CCCC3)c3ccccc3n2)cc1C	Mtb FBA inh 35 | Mtb FBA confirm 95 | GDH-TPI counter-2 57
COc1ccc(C)cc1S(=O)(=O)Nc1cccc(-c2cn3cccnc3n2)c1	Mtb FBA inh 89 | Mtb FBA confirm inactive | GDH-TPI counter-2 inactive
Cc1ccc(/C=N/NC(=O)c2cc(C)oc2C)o1	none
COC(=O)[C@]12C[C@H](CC(=O)NCc3cccs3)C(=O)N(Cc3ccco3)C1=C[C@H](C(C)C)O[C@@H]2C1CC1	none (no result: GDH-TPI counter-1, Mtb FBA inh, Mtb betalactam, MazF activator)
Cc1nc2ccccc2c(=O)n1/N=C/c1ccc(O)cc1	none
Cc1cc(NC(=O)c2cc(-c3cccs3)nc3ccccc23)no1	Mtb FBA inh 71 | Mtb FBA confirm inactive | GDH-TPI counter-2 inactive
O=S(=O)(Nc1cccc(-c2cn3cccnc3n2)c1)c1ccc(Cl)cc1	Mtb FBA inh 56 | Mtb FBA confirm inactive | GDH-TPI counter-2 inactive
O=C(O)c1ccc(/C=N/NC(=O)c2cc(-c3cccs3)nc3ccccc23)cc1	Mtb FBA inh 31 | Mtb FBA confirm active | GDH-TPI counter-2 active
O=C(NCCO)c1ccc2[nH]c3ccccc3c2c1	Mtb FBA inh 35 | Mtb FBA confirm inactive | GDH-TPI counter-2 inactive
Nc1ccccc1C(=O)NCCCN1CCOCC1	Mtb FBA inh 67 | Mtb FBA confirm 76 | GDH-TPI counter-2 76
N#CCC[C@@H]1CC[C@]2(CCCN(S(=O)(=O)c3ccccc3)C2)O1	none (no result: GDH-TPI counter-1, Mtb FBA inh, Mtb betalactam, MazF activator)
O=C(N/N=C/c1cc2ccccc2nc1Cl)/C(=C/c1cccs1)NC(=O)c1ccccc1	none
CCOC(=O)Nc1ccc2c(COC(=O)c3ccccc3O)cc(=O)oc2c1	Mtb FBA inh 56 | Mtb FBA confirm 38 | GDH-TPI counter-2 32
